Assay results taken from the supplement of paper PMC11417369.
± gives the standard deviation of the averaged measurements. Over roughly 25,000 sequences, “ln(normalized median fluorescence intensity)” has its median near 10; the highest 2% begin near 12. The full list was thinned out, with the highest values kept by preference.

Tested on: PfAP2-G AP2 domain (GST-tagged)
Test: gcPBM binding intensity (ln(normalized median fluorescence intensity)); higher = stronger DNA binding
Method in brief: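 Probes on an Agilent 4 × 180k array were primer-extended, double-stranded and 36 bp long, taken from intergenic genomic regions, with negative controls added. GST-tagged P. falciparum DNA-binding domains from E. coli, about 25 μg on average, were applied to the array for 1 h in 1× PBS containing 1% milk, 0.2 mg/ml BSA, 0.5% salmon testes DNA and 0.03% Triton X-100. Binding intensity, obtained after Alexa488 anti-GST antibody detection and a 488 nm scan, is the highest Masliner-normalised natural-log median intensity across replicate spots of either probe orientation.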

Sequence | gcPBM binding intensity (ln)
ATACATATACACATATGTACATATGAAAAGAAAAAT [XGTACX_site6445] | 11.1 ± 0.64
ATATACACACAAAAACGTACACATATATATATGTAT [XGTACX_site2673] | 11.7 ± 0.86
ATACATTCTAATACGTGTACATATATATATATATAT [XGTACX_site1881] | 11.4 ± 0.81
TAATTTATAAAAAATTGTACATTAAACATATATATA [XGTACX_site5164] | 10.8 ± 0.56
AAAAAAAAATTAAACATACACACGTTACTATTTTTA [CACACA_site1687] | 9.64 ± 0.26
TTAATATATTATATTTGTACATATATATATATACAA [XGTACX_site4798] | 10.9 ± 0.62
TTCATATGGAATAAAAGTACGTATTAAAACAATTTT [XGTACX_site8742] | 11.1 ± 0.59
TTTATTGAACGTACACATATATATATGTATATATTT [TGCATGCA_negctrl_site141] | 11.3 ± 0.88
AAGGTGGGAAAAAATAGTACACAACAAAAATGTATG [XGTACX_site8741] | 11.7 ± 1
AATATTTTTAATTAATGTACATATTTATTATATAAA [XGTACX_site5112] | 11.2 ± 0.76
TAAAAGTTCACCTGTACACACATATAAATATGTACA [CACACA_site6901] | 11.7 ± 0.85
TGAAATAAAATTTGTACACACATATTTATTTATATA [CACACA_site6421] | 11.2 ± 0.97
AAAAAAAAATATATATATATATATATAAATAAATTT [CACACA_negctrl_site519] | 9.315 ± 0.007
TATATAATGGTAAAAACACACAAATATGAAGATGTT [CACACA_site722] | 9.87 ± 0.16
AAGTATAAATAAAGGCGTACACATGTAAATTATATT [XGTACX_site126] | 11.7 ± 1.1
TTTATTTATTATTATGTACACACTATATTAAAACAT [CACACA_site700] | 11.4 ± 0.87
TTCCTTAATCAATATTGTACTTTTTATAAATTTAGT [XGTACX_site3678] | 11.4 ± 0.85
AAAATTTAAATAGGAAGTACGTTCACTAAGAAAATA [XGTACX_site6546] | 11 ± 0.57
CTATACATATTATATAGTACTTTATTATTATGACTA [XGTACX_site1382] | 10.8 ± 0.45
AAAAAAAAAAAAAAAAGTACACACTTTTGCCTACAT [XGTACX_site6583] | 11.6 ± 0.86
AAAATATATATATATATATATATATGTATACTCCTA [XGTACX_negctrl_site312] | 10 ± 0.29
AAAACTATATTAATGTGTACACATCAAAATATTAAT [XGTACX_site6767] | 11.6 ± 0.84
TGAAAATAGTTAATTTGTACACAAAAATTAAGAAAA [XGTACX_site5794] | 11.2 ± 0.8

Sequence | gcPBM binding intensity (ln)
TCAAAAATAAAGATCACACATATATATATATATATA [CACACA_site4381] | 10.3 ± 0.99
AATAGGGTCATTCAAAAAAAAAAAAAATAATAATAC [CACACA_negctrl_site644] | 10.1 ± 0.29
GAAATGTACAAATACGTACACACATATATATATATA [CACACA_site1541] | 11.6 ± 0.99
AAAAATTTATTTTGTTTTTTAAGATTTTTTTTTTTT [CACACA_negctrl_site1210] | 9.46 ± 0.028
GTTTTTTATAATTGTAGTACAAGAAGATATTTTTAT [XGTACX_site5443] | 11.5 ± 0.86
CATAAAATTGTATTTTGTACACATTTTGTATACATT [XGTACX_site5705] | 11.4 ± 0.82
TATATAAAGCATTGTAGTACTACCAATATTTTTTTT [XGTACX_site3523] | 11.6 ± 1
TATATATATATATGTACACACATATATACCTTTCAT [CACACA_site2679] | 11.4 ± 0.81
AAAAAAAAAAAGTACACACATACATATAAATATATA [CACACA_site1809] | 11.6 ± 0.95
GCACCAAAAAAAAGACGTACAGTTATATTAAAATAG [XGTACX_site8926] | 11.7 ± 1
AAATGGAAAAGGTGTACACAAAAAAAAGGGAAAAGC [CACACA_site5331] | 11.7 ± 1.2
TTAAAAAAAAAAAAAAGTACATAAGTATATATAATA [XGTACX_site4295] | 11.7 ± 1
AAATTATATATGATGTGTACATAAATATATACACAT [XGTACX_site8761] | 11.4 ± 0.83
ACAGAAAATAAAATTTGTACATATATAGAATAAAGA [XGTACX_site3014] | 10.8 ± 0.39
AATATACACCCGTGTACACAAATATTTACAAAACGT [CACACA_site4786] | 11.7 ± 1.1
CTTATTTAAGAGTATGAACACACATCATACACATAT [CACACA_site9205] | 10.3 ± 0.23
TATATTTTATATTGGTGTACAATTTTTTTTTTTTTT [XGTACX_site4291] | 11.4 ± 0.91
ATTTTGTTCGAAAGGTGTACATATACAAAAATTATG [XGTACX_site957] | 11.7 ± 1
GATATTTTTTTCGAAAGTACAAAAAAAAATATTTCC [XGTACX_site4389] | 11 ± 0.72
TATGTTAAAAAAAAATGTACATATGTTTTTGTTAAA [XGTACX_site4754] | 11.2 ± 0.86
AATTCATTTTACCCATGTACACAATTATATTTTATA [XGTACX_site4127] | 11.6 ± 0.83
TTGTAATATCTTGTCACACATATATATATATATATA [CACACA_site4937] | 10.1 ± 0.26
TTTTGGATACTTCATTTGTCCTGTTTTTTTTTTTTA [CACACA_negctrl_site399] | 10.7 ± 0.37

Sequence | gcPBM binding intensity (ln)
TTCTGTGTGTATTGGCGTACAATTATTTTGCCTACA [XGTACX_site205] | 11.7 ± 0.83
GCTTTTAAAATAATTGGTACACATGTATAAATTCAA [XGTACX_site2327] | 11.1 ± 0.69
AGGTACTTTTTTAAAACACACATATAACATATACAC [CACACA_site6629] | 11.3 ± 1.1
TTTTTTTTTTTGTTCACACATATACTTTTATTTTGG [CACACA_site4250] | 10.2 ± 0.23
AATCAAAAAAAATGTTGTACGCCTAATTATAATTAA [XGTACX_site8906] | 11.6 ± 0.8
AATTATTAAATATGTACACACGTACATTTTATAAAT [CACACA_site5341] | 11.6 ± 1
GGGGGGAGGGTGAATACACACGTAATAATCATAAAC [CACACA_site8502] | 11.6 ± 0.79
TATTAAGTATTTTACGTACACACTTATAAATGTACA [CACACA_site3885] | 11.7 ± 0.82
ATGACATGTTCTAAATGTACATTTTTTAACCCTTTT [XGTACX_site1858] | 10.8 ± 0.4
TATAATAATACGTATTGTACTATTAGGTTAATTCGT [XGTACX_site264] | 11.1 ± 0.66
TTGAAAATGAAAAAATGTACTTAAAAAAAAGGAACA [XGTACX_site8664] | 11.2 ± 0.71
TTTTTTTTTTTAAAATGTACACGTAATTACATATAT [XGTACX_site752] | 11.4 ± 0.95
ATATAATATATATGGTGTACATTTTTTAGTGCTATT [XGTACX_site1662] | 11.4 ± 0.76
AAAAAAATATAAATACGTACATATATATATATATAT [XGTACX_site432] | 11.5 ± 0.98
GTATTATAAAAAGGAAGTACATATATACATATTATA [XGTACX_site1271] | 11.3 ± 0.75
CCATTTACAAAAAGGAGTACACAAATATATGTTTAA [XGTACX_site649] | 11.6 ± 0.93
AACAATTTTTAAAGGTGTACAATATGTATATAAGAA [XGTACX_site254] | 11.6 ± 0.93
AAAAAAAAATAAAAAAGTACAGGTAAATATATATAT [XGTACX_site5812] | 11.5 ± 1.2
TCAAAGGAATTTTTATGTACATATAAACTTTATTCT [XGTACX_site3432] | 11.2 ± 0.76
TTGCTGTATTTATTTTGTACACATTTGGCATTATAT [XGTACX_site3408] | 11.2 ± 0.73
ACATACATACACCCACGTACGTACCGAAACACCACC [XGTACX_site1212] | 11.7 ± 1.1
ATATTTATTTATTTATGTACGCACACAGTTGATATT [XGTACX_site5808] | 11.7 ± 1
TGATAATAAGCATACACACACACACTAAAAAAAAAA [CACACA_site6478] | 10.3 ± 0.43

Sequence | gcPBM binding intensity (ln)
TCTTACTAATTTATGGGGACTTATCACCTATTCAGT [CACACA_negctrl_site652] | 10.5 ± 0.23
TATACAAAATAACTAGCACACATATGTATAAACATA [CACACA_site9236] | 10.2
AATTTTCAATAGTATACACACAATTCTATAAATATA [CACACA_site6650] | 9.84 ± 0.042
AGAAAAAAAAAAAGTACACACATATAATATATATAT [CACACA_site2973] | 11.6 ± 1.2
TAAATATAAGTGTACATACACACTTTACAATCTCAT [CACACA_site3006] | 11.3 ± 0.72
AGAATAAGAATTATTAGTACTTATAAATATTATATT [XGTACX_site7228] | 10.9 ± 0.58
TATAAATAAAAGTGTACACACATTAAAATCAAACGT [CACACA_site5316] | 11.7 ± 0.89
TTTGTTCATATGAAATGTACAAAAAAAAAAAAAAAA [XGTACX_site8849] | 10.8 ± 0.77
AATAAAAAACTACAATATACAAAATTATTAAATCAA [GTGCAC_negctrl_site703] | 9.56 ± 0.35
ATCATGAAATATATTTGTACACATAATAATATAATA [XGTACX_site8798] | 11.4 ± 0.89
GAACCGTGCAAATGTTGTACACTTTAAAAATATTCT [XGTACX_site4488] | 11.6 ± 0.84
AATGTACAAATACGTACACACATATATATATATATA [CACACA_site1542] | 11.6 ± 0.93
AAAAATTCATTTTTATGTACGTACAAATTCTTCGTT [XGTACX_site2471] | 11.8 ± 0.87
AGGTGAGCTCAGACTACACACACAAAGAAAAAAATA [CACACA_site8439] | 10.2 ± 0.28
CCAATAATATATAGAAGTACAGAAAAAAAAAAAAAA [XGTACX_site2049] | 11.5 ± 1.1
TTACATGTAAAAGGTACACACATTAGATATACAAAT [CACACA_site6651] | 11.3 ± 0.84
GCTTATTTTAATTCTTGTACTTATTTATATACAAAT [XGTACX_site2099] | 11.2 ± 0.83
AGATATTTTTCTTAAGTACACACTAATTAGAAACTA [CACACA_site7897] | 11.3 ± 0.93
TATACACATATATAAAGTACATATATGTGTAAAAAA [XGTACX_site8582] | 11 ± 0.64
TGTAAGTATTCTTGAGGTACACATATAAATATAGTA [XGTACX_site3207] | 11.4 ± 0.79
